From PubChem BioAssay
Rows were chosen to be rich in hits. Some 0.87% of all compounds tested hit in one or more screens of this group.
TDP1 inh = TDP1 (human) enzyme inhibition; Q9NUW8; recombinant TDP1, AlphaScreen DNA substrate cleavage; Potency, µM (series often up to 130 µM), without a hit: at the highest dose activity change, negative = inhibition, usual class: inhibitors; 350,000 tested, 0.28% active; AID 485290; further: nearly all actives have a fitted effect of over 40% in size
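E. coli-derived human Tdp1, 1 nM final. Cpd preinc 15 min RT; substrate 15 nM final, 5 min RT; AS bead mix 10 ug/ml final, 10 min RT. Signal loss = tyrosine-FITC cleavage. No-enzyme wells = max signal.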
RECQ1 inh-1 = RECQ1 (human) helicase inhibition; P46063; RECQ1 DNA unwinding, red fluorescence kinetic read; Potency, µM (doses to about 57.3 µM), for the others: at the top dose activity, negative = inhibition, usual class: inhibitors; 240,000 tested, 0.54% active; AID 2549;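 further: plate controls were vehicle for no effect and no enzyme for full effect; nearly all actives have a fitted effect of over 30% in size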
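50 nM RECQ1T1 preincubated 15 min with compound in Tris pH 8.0 buffer with MgCl2, DTT, Tween-20 and 2.5 ug/ml poly(dI-dC); started with 200 nM TAMRA/BHQ-2 forked duplex and 2 mM ATP. Unwinding read as fluorescence (525/598 nm), two reads 2 h apart.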
KAT2A inh = inhibitors of human GCN5L2 histone acetyltransferase; GCN5L2 HAT assay, ThioGlo1 CoA-SH fluorescence; Potency, µM (doses to about 58.9 µM), without a hit: at the highest dose activity change, negative = inhibition, hits mostly inhibitors; 390,000 tested, 0.21% active; AID 504327
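GCN5L2 (20nM final) in 50mM HEPES, 0.1mM EDTA pH 7.5, 0.01% Tween-20 was preincubated 15 min at room temperature with compound, then given ThioGlo1 (50uM), H3(1-25) peptide (75uM) and acetyl-CoA (70uM); CoA-thiol fluorescence (Ex340/Em540) was read at 0 and 20 min.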
APE1 inh = inhibitors of human APE1 endonuclease; P27695; recombinant APE1, TAMRA/BHQ-2 abasic DNA cleavage fluorescence; Potency, µM (series often up to 65.8 µM), for inactives: at the top dose activity change, negative = inhibition, actives largely listed as inhibitors; 350,000 tested, 0.35% active; AID 2517;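 further: plate controls were vehicle for no effect and reference inhibitor for full effect; nearly all actives have a fitted effect of over 55% in size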
Target sequence (P27695 whole entry, looked up): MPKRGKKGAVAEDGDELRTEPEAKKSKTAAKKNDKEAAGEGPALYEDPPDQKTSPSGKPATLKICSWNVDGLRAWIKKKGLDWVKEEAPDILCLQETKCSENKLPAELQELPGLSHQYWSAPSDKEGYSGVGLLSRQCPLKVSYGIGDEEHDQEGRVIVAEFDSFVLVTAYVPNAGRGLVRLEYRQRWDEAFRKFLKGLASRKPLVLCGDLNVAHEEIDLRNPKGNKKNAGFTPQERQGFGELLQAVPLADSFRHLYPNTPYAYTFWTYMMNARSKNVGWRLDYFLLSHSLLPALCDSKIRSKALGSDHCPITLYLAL
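APE1 at 0.75 nM final was preincubated with compound 15 min at room temperature, then 50 nM double-stranded THF abasic-site substrate (5'-TAMRA/3'-BHQ-2) was added. Fluorescence (ex 525/em 598 nm) was read kinetically; third-minus-first read gave activity.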
RGS4 inhibitor = human RGS4 inhibition; Potency, µM (doses to about 114 µM), inactives show at the highest dose activity change, negative = inhibition, actives largely listed as inhibitors; P49798; 390,000 tested, 0.039% active; Transcreener GDP fluorescence polarization, RGS4-accelerated GTP hydrolysis; further: nearly all actives have a fitted effect of over 75% in size
Target sequence (P49798 whole entry, looked up): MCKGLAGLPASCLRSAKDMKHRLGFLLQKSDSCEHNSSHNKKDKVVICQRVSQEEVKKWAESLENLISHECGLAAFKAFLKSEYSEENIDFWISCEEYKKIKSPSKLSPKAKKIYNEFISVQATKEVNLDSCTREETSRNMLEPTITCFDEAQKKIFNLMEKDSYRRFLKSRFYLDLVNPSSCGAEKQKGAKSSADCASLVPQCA
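MLSMR compounds (23 nl, pin-transferred) preincubated 10 min at room temperature with a 500nM (2x) first reagent, then RGS4 at 900nM (2x) plus Transcreener GDP mix added; fluorescence polarization (620/688 nm) read before and after 90 min at 30 °C.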
BLM helicase inh = inhibitors of human Bloom syndrome helicase BLM | P54132 | recombinant BLM DNA unwinding, fluorescence dequenching | 350,000 tested, 0.2% active | Potency, µM (titrated, usually from 56.1 µM), for inactives: at the top dose activity change, negative = inhibition, hits mostly inhibitors;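 further: plate controls were vehicle for no effect and no enzyme for full effect; nearly all actives have a fitted effect of over 35% in size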
RECQ1 conf = confirmation of human RECQ1 helicase inhibitors; shares compounds with RECQ1 inh-1; RECQ1 helicase DNA unwinding, fluorescence; Potency, µM (titrated, usually from 229 µM), without a hit: at the highest dose activity change, negative = inhibition, actives largely listed as inhibitors; 610 tested, 28% active; AID 2708; further: nearly all actives have a fitted effect of over 45% in size
RECQ1 ADP FP = counter-screen for RECQ1 inhibitors: ADP displacement; shares compounds with RECQ1 inh-1; ADP fluorescence polarization displacement counterscreen; Potency, µM (titrated, usually from 228 µM), without a hit: at the top dose activity change, negative = inhibition, usual class: inhibitors; 530 tested, 27% active; AID 2711; further: nearly all actives have a fitted effect of over 45% in size
RECQ1 inh-2 = confirmation of human RECQ1 helicase inhibitors; Potency, µM (top dose mostly 119 µM), without a hit: top-dose activity, negative = inhibition, usual class: inhibitors; shares compounds with RECQ1 inh-1; 1,100 tested, 15% active; AID 504841; recombinant RECQ1 DNA unwinding, red fluorescence; further: nearly all actives have a fitted effect of over 50% in size
Starred values were filed as active, the others as inactive; i = inactive; ? = inconclusive; nt = not tested or not shown; [ ] = remark or other dose. The call rests on the fitted dose curve; in most records, active means well fitted curve in the direction sought with a large enough effect; inconclusive means small, poorly fitted or top-dose-only effect, or another doubt; inactive means no such curve, though single readings can be large; an effect the other way counts as inactive or inconclusive. Unless noted, on the % scale 0 is the no-effect control and ±100 the full control effect; potency means the concentration at half of the fitted maximal effect.

SMILES	TDP1 inh	RECQ1 inh-1	KAT2A inh	APE1 inh	RGS4 inhibitor	BLM helicase inh	RECQ1 inh-2	others
COc1ccc(-n2c(C)c3c(OC)cccc(=O)c3c2C)cc1	8%	i	-9%	-2%	5%	-3%	nt
COc1cc(C2CC(=O)N3CN(c4ccccc4C)CSC3=C2C#N)cc(OC)c1OC (stereo not drawn)	0%	-4%	?	16%	nt	-11%	nt
C[C@H](N)C(=O)NCC(=O)N[C@H]1CSSC[C@@H](C(=O)O)NC(=O)[C@H](CO)NC(=O)[C@H]([C@@H](C)O)NC(=O)[C@H](Cc2ccccc2)NC(=O)[C@H]([C@@H](C)O)NC(=O)[C@H](CCCCN)NC(=O)[C@@H](Cc2c[nH]c3ccccc23)NC(=O)[C@H](Cc2ccccc2)NC(=O)[C@H](Cc2ccccc2)NC(=O)[C@H](CC(N)=O)NC(=O)[C@H](CCCCN)NC1=O	10%	-6%	-19%	1%	nt	0%	nt
CC(=O)Nc1ccc(Nc2nc(Nc3ccc(Cl)cc3)nc(N3CCOCC3)n2)cc1	1%	nt	nt	nt	-2%	nt	nt	RECQ1 conf=-6%[69.1 µM]
COc1ccc(C2C(C#N)=C(N)Oc3c2oc(CO)cc3=O)cc1 (stereo not drawn)	7%	-1%	-9%	-5%	2%[11.4 µM]	-4%	nt
COc1ccccc1NC(=O)CSc1nnc2c3ccccc3n(C(C)C)c2n1	nt	nt	-5%	nt	-24%	3%	nt
Cc1ccc(Nc2nc(N)nc(CSc3nncn3C)n2)cc1	6%[56.1 µM]	-7%	-6%	7%	3%	6%	nt
Cc1ccc(-n2cccc2C(=O)NS(=O)(=O)c2ccc(C)cc2)cc1	nt	?	-5%	1%	-9%[56.9 µM]	-5%	?
Cc1ccc(SCC(=O)Nc2cccc(C)c2)cc1	-7%	25µM*	-11%	-2%	26%	0%	-12%
COc1ccc(OCC(=O)Nc2nc3ccc(NC(C)=O)cc3s2)cc1	nt	?	-2%	6%	-6%	-25%	?
CCN1C(=O)C(CC(=O)Nc2ccc(F)cc2)N(CCc2ccc(OC)cc2)C1=S (stereo not drawn)	-2%	22µM*	-8%	-7%	13%	-13%	-17%
CC[C@H](CC[C@@H](C)[C@H]1CC[C@H]2[C@@H]3CC=C4C[C@@H](O)CC[C@]4(C)[C@H]3CC[C@]12C)C(C)C	nt	nt	nt	5%	nt	nt	nt
COc1cccc(Nc2ncc3nc(-c4ccc(F)cc4)c(=O)n(CCC#N)c3n2)c1	nt	-8%	2%	-2%	nt	0%	nt
CC(=O)N(O)C/C=C/c1cccc(Oc2ccccc2)c1	11%	-4%	-13%	-2%	nt	-9%	nt
O=C(NC(=S)NNC(=O)c1ccccc1[N+](=O)[O-])c1ccccc1	11%	-16%	?	19%	?	4%	nt
NS(=O)(=O)c1ccc(-c2ccc(/C=C3\SC(=S)N(C4CCS(=O)(=O)C4)C3=O)o2)cc1 (stereo not drawn)	8%	-1%	-18%	-3%	-10%	0%	nt
O=C(Cc1nnc(-c2nc3ccccc3[nH]2)o1)Nc1cc(C(F)(F)F)ccc1Cl	1%	nt	nt	nt	nt	nt	nt
COc1ccc(C(=O)Nc2nc(C)cc(C)n2)cc1	3%	?	-2%	-7%	8%	28%	-3%
COc1ccc(-c2coc3cc(O)ccc3c2=O)c(OC)c1O	14%[56.1 µM]	2%	-12%	3%	nt	-1%	nt
CC1(C)N=C(c2ccc(Cl)cc2)C(=O)N1	0%	35µM*	13%	-1%	13%	1%	?
Cc1ccc(-c2cc(C(=O)N3CCN(c4ccc(F)cc4)CC3)c3ccccc3n2)o1	-2%	-25%	-6%	?	-49%	-13%	nt
CCOC(=O)c1c(N)sc(N)c1C(=O)OCC	5%	-2%	-17%	?	?	1%	nt
Cc1csc(N/N=C/c2ccc(O)c([N+](=O)[O-])c2)n1	?	14µM*	-10%[0.501 µM]	?	?	?	nt	RECQ1 conf=3%[114 µM];RECQ1 ADP FP=?
Cc1cc(-c2n[nH]c(=S)n2/N=C/c2ccc(Cl)c([N+](=O)[O-])c2)n[nH]1	11%	-5%	-6%	20%	-28%	2%	nt
CC(=O)Nc1cccc(S(=O)(=O)N2CCN(S(=O)(=O)c3ccc4c(c3)OCCO4)CC2)c1	-3%	nt	nt	nt	nt	nt	nt
SMILES	TDP1 inh	RECQ1 inh-1	KAT2A inh	APE1 inh	RGS4 inhibitor	BLM helicase inh	RECQ1 inh-2	others
O=C1C(Cl)=C(N2CCCCC2)C(=O)C(Cl)=C1c1cnc(N2CCCCC2)s1	-6%[56.1 µM]	16µM*	-21%	20µM*	?	14µM*	nt	RECQ1 conf=50µM*;RECQ1 ADP FP=45µM*
Cc1nc2[nH]c(=O)[nH]c(=O)c2[nH]1	4%	-10%	nt	2%	nt	1%	nt
CC(=O)c1cc2c(cc1N(C(=O)Cn1nnc3ccccc31)C(C(=O)NCCC(C)C)c1cccnc1)OCO2 (stereo not drawn)	6%	0%	4%	-5%	23%	-2%	nt	RECQ1 conf=-3%;RECQ1 ADP FP=5%
O=C1ON=C(c2ccccc2)/C1=C/c1ccco1	3%	?	-6%	?	?	2%	-25%
NCCCCCN	7%	-6%	-6%	-4%	nt	4%	nt
COc1cccc(C2c3c(ncn(-c4ccccc4C)c3=N)Oc3ccc4ccccc4c32)c1 (stereo not drawn)	4%	nt	nt	nt	nt	nt	nt
COc1ccc(-c2nc3cnc(N4CCOCC4)nc3n(-c3ccc(OC)cc3)c2=O)cc1	nt	?	?	14µM*	nt	-16%	-4%
